Data as given in PubChem BioAssay (NCATS).
Inconclusive results are not listed. Entries that show only a call come without a potency. Values without a mark were called inactive. Activity calls are given as the source filed them. Calls follow the shape of the dose curve; as a rule, active = well fitted curve in the direction sought with a large enough effect; inconclusive = small, poorly fitted or top-dose-only effect, or another doubt; inactive = no such curve, though single readings can be large; an effect the other way counts as inactive or inconclusive.

Experiments:
[1] = target: Rap guanine nucleotide exchange factor 3 (Homo sapiens) (UniProt O95398); test: Confirmatory qHTS for antagonist of cAMP-regulated guanine nucleotide exchange factor 3 (EPAC1) (AID 1645880); also: nearly all actives have a fitted effect of over 55% in size; also: potency is read from the fitted curve at half-maximal effect
Sequence of Rap guanine nucleotide exchange factor 3 (Homo sapiens) (O95398 whole entry, looked up): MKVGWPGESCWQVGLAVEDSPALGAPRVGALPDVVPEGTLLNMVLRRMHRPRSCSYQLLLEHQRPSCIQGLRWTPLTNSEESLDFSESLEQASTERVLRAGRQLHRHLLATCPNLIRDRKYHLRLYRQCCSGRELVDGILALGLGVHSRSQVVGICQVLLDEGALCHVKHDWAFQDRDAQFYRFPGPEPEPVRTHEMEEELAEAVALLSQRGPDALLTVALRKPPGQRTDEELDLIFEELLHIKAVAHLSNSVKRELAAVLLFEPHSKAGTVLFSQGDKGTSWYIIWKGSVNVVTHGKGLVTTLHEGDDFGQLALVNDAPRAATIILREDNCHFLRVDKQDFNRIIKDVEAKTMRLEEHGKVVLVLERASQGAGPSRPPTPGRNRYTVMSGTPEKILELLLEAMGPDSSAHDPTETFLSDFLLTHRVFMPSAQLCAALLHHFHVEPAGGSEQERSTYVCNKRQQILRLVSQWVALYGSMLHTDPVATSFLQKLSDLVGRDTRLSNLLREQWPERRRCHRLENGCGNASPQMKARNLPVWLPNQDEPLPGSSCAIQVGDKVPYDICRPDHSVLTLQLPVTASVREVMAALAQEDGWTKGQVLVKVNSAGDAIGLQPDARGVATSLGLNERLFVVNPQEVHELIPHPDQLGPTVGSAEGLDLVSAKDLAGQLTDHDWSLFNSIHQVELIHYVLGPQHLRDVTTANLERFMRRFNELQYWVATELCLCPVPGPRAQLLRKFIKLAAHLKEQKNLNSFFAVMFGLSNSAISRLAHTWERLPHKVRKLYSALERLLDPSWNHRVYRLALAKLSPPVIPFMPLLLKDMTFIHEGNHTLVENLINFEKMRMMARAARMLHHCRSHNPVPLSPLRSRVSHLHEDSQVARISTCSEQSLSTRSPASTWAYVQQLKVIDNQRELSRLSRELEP
How it was run: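 Released BODIPY-GDP fluoresces less than Rap1-bound BODIPY-GDP; the signal is followed at 480/540 nm at 5-min intervals over 30 min, after 5 min at room temperature. Reactions contain 100 nM EPAC1, 250 nM RAP1B-BODIPY-GDP and 50 uM GDP; results are normalized to ATA and DMSO.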

[2] = target: Rap guanine nucleotide exchange factor 3 (Homo sapiens) (UniProt O95398); test: Confirmatory qHTS for agonist of cAMP-regulated guanine nucleotide exchange factor 3 (EPAC1) (AID 1645881);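 also: EPAC1 catalysed release of BODIPY-GDP from Rap1B seen as fluorescence loss; nearly all actives have a fitted effect of over 75% in size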
[3] = target: Rap guanine nucleotide exchange factor 4 (Homo sapiens) (UniProt Q8WZA2); test: Confirmatory qHTS for agonist of cAMP-regulated guanine nucleotide exchange factor 4 (EPAC2) (AID 1645884);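 also: nucleotide exchange releases bodipy-GDP from Rap1 and this lowers its fluorescence; nearly all actives have a fitted effect of over 65% in size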
Sequence of Rap guanine nucleotide exchange factor 4 (Homo sapiens) (Q8WZA2 whole entry, looked up): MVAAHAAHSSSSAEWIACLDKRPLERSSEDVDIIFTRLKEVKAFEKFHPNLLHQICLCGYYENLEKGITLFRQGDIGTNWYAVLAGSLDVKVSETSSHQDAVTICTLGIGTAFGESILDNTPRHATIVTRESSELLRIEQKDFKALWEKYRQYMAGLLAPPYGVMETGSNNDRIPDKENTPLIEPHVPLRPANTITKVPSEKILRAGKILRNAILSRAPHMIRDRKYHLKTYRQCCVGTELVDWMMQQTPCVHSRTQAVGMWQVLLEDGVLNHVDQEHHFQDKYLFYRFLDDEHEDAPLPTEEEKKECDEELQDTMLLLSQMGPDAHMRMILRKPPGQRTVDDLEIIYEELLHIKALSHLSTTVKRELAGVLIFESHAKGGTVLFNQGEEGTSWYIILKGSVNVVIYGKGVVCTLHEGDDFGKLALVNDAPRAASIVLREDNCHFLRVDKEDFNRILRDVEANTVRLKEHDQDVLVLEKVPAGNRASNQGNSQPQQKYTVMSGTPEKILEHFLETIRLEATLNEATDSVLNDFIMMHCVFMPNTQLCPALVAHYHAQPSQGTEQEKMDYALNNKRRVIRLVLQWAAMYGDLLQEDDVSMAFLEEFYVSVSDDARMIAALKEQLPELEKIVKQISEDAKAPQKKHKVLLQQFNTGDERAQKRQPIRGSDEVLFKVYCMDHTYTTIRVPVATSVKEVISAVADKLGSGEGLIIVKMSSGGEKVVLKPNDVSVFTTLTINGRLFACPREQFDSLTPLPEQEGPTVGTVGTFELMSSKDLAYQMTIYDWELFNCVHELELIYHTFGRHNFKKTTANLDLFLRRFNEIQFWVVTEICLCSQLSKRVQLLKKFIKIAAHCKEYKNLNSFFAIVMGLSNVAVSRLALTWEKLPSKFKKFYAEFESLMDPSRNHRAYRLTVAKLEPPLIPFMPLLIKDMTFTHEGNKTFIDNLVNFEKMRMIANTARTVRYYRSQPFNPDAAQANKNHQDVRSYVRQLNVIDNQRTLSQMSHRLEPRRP

[4] = target: Rap guanine nucleotide exchange factor 4 (Homo sapiens) (UniProt Q8WZA2); test: Confirmatory qHTS for antagonist of cAMP-regulated guanine nucleotide exchange factor 4 (EPAC2) (AID 1645885); also: nearly all actives have a fitted effect of over 25% in size
[5] = target: Rap guanine nucleotide exchange factor 3 (Homo sapiens) (UniProt O95398); test: Counterscreen qHTS for antagonist of cAMP-regulated guanine nucleotide exchange factor 3 (EPAC1) (AID 1645888)
How it was run: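 Rap1B-BODIPY-GDP 250 nM + GDP 50 uM; cpds 7-pt, final 9.74 nM–152 uM (activator mode) or from 7.32 nM upwards (inhibitor mode); RT; FI 480/540 nm at 5 and 30 min, then ± cAMP, reread.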

SMILES: CC1(C(=O)NS(=O)(=O)c2ccc(F)cc2F)CCN1C(=O)C1(c2ccc(Cl)cc2)CCC1 (stereo not given)
- Potency [1]: 9.53 µM (active)
- Potency [2]: inactive
- Potency [3]: inactive
- Potency [4]: inactive
- Potency [5]: inactive

SMILES: COc1ccc(/C=C/C(=O)NC2CCS(=O)(=O)C2)cc1 (stereo not given)
- Potency [1]: inactive
- Potency [2]: inactive
- Potency [3]: inactive
- Potency [4]: inactive
- Potency [5]: inactive

SMILES: CCOC(=O)N1CCN(c2ccc(S(=O)(=O)N(Cc3ccccc3)Cc3ccccc3)cn2)CC1
- Potency [1]: inactive
- Potency [2]: inactive
- Potency [3]: inactive
- Potency [4]: inactive
- Potency [5]: inactive

SMILES: CCOc1cc(S(=O)(=O)N(CC)CC)ccc1Cl
- Potency [1]: inactive
- Potency [2]: inactive
- activation [3]: 7.51% [at 17.1 µM, percent relative to cAMP agonist control]
- Potency [4]: inactive
- activity change, negative = inhibition [5]: -20.8% [at 30.8 µM]

SMILES: CSCCC(C(=O)O)N1C(=O)c2ccc(C(=O)O)cc2C1=O (stereo not given)
- Potency [1]: inactive
- Potency [2]: inactive
- activation [3]: 4.67% [at 17.1 µM, percent relative to cAMP agonist control]
- Potency [4]: inactive
- activity change, negative = inhibition [5]: -1.74% [at 30.8 µM]

SMILES: CC(=O)Nc1ccc(NS(=O)(=O)c2cn(C)c(=O)n(C)c2=O)cc1
- Potency [1]: inactive
- Potency [2]: inactive
- activation [3]: 8.18% [at 17.1 µM, percent relative to cAMP agonist control]
- Potency [4]: inactive
- activity change, negative = inhibition [5]: 9.16% [at 30.8 µM]

SMILES: N#C/C(=C\c1ccc(O)c([N+](=O)[O-])c1)c1nc2ccccc2s1
- Potency [1]: 33.8 µM (active)
- Potency [2]: inactive
- Potency [3]: inactive
- Potency [4]: inactive
- Potency [5]: inactive

SMILES: O=C1C=C(Nc2cccnc2)c2ccccc2C1=O
- Potency [1]: 67.5 µM (active)
- Potency [2]: inactive
- Potency [3]: inactive
- outcome [4]: inactive [at 12.7 µM]
- Potency [5]: inactive

SMILES: CCOc1ccc(C(=O)Nc2ccc3c(c2)N(C(C)=O)CCC3)cc1OCC
- Potency [1]: inactive
- Potency [2]: inactive
- Potency [3]: inactive
- Potency [4]: inactive
- Potency [5]: inactive

SMILES: COc1ccc(CNC(=O)C(=O)Nc2ccc(OC)cc2OC)cc1
- Potency [1]: inactive
- Potency [2]: inactive
- Potency [3]: inactive
- Potency [4]: inactive
- Potency [5]: inactive

SMILES: COc1ccc(Cl)cc1N(C)C(=O)Cc1noc2ccc(C)cc12
- Potency [1]: inactive
- Potency [2]: inactive
- Potency [3]: inactive
- Potency [4]: inactive
- Potency [5]: inactive

SMILES: CS(=O)(=O)c1cccc(C(=O)OCC(=O)c2ccc3c(c2)OCCO3)c1
- Potency [1]: inactive
- Potency [2]: inactive
- activation [3]: 8.5% [at 17.1 µM, percent relative to cAMP agonist control]
- Potency [4]: inactive
- activity change, negative = inhibition [5]: -4.85% [at 30.8 µM]

SMILES: Clc1ccccc1Cn1c(-c2cccs2)nc2ccccc21
- Potency [1]: inactive
- Potency [2]: inactive
- Potency [3]: inactive
- Potency [4]: inactive
- Potency [5]: inactive

SMILES: Cc1cc(NC(=O)CSc2sc3c(O)cc(=O)[nH]c3c2C#N)ccc1Br
- Potency [1]: 42.6 µM (active)
- Potency [2]: inactive
- Potency [3]: inactive
- Potency [4]: inactive
- Potency [5]: inactive

SMILES: COc1ccc(S(=O)(=O)N2CCC[C@H]2C(=O)N2CCC[C@H]2C(=O)NCc2ccccc2)cc1C
- Potency [1]: inactive
- Potency [2]: inactive
- activation [3]: 4.41% [at 17.1 µM, percent relative to cAMP agonist control]
- Potency [4]: inactive
- activity change, negative = inhibition [5]: -5.32% [at 30.8 µM]

SMILES: Cc1ccc2nc(N3C(=O)C(O)=C(C(=O)c4ccc(C)o4)C3c3cccc(O)c3)sc2c1 (stereo not given)
- Potency [1]: 37.9 µM (active)
- Potency [2]: inactive
- Potency [3]: inactive
- Potency [4]: inactive
- Potency [5]: inactive

SMILES: NC(=O)c1cc2ccccc2o/c1=N\NC(=O)c1ccncc1
- Potency [1]: inactive
- Potency [2]: inactive
- activation [3]: 1.92% [at 17.1 µM, percent relative to cAMP agonist control]
- Potency [4]: inactive
- activity change, negative = inhibition [5]: -2.29% [at 30.8 µM]

SMILES: OC[C@H]1O[C@H](OCCc2ccc(O)cc2)[C@H](O)[C@@H](O)[C@@H]1O
- Potency [1]: inactive
- Potency [2]: inactive
- Potency [3]: inactive
- Potency [4]: inactive
- Potency [5]: inactive

SMILES: COc1ccc(NC(=O)COc2ccccc2C#N)c(S(=O)(=O)N2CCCCC2)c1
- Potency [1]: inactive
- Potency [2]: inactive
- Potency [3]: inactive
- Potency [4]: inactive
- Potency [5]: inactive

SMILES: CCOc1ccc(CN2C(=O)c3ccccc3Sc3ccc(C(=O)NCc4ccc5c(c4)OCO5)cc32)cc1
- Potency [1]: inactive
- Potency [2]: inactive
- Potency [3]: inactive
- outcome [4]: inactive [at 12.7 µM]
- Potency [5]: inactive

SMILES: CC(C)c1ccc(NC(=O)c2ccc(Cn3nc(N4CCN(c5ccccc5)CC4)ccc3=O)o2)cc1
- Potency [1]: 84.9 µM (active)
- Potency [2]: inactive
- Potency [3]: inactive
- Potency [4]: inactive
- Potency [5]: inactive

SMILES: OCc1cccc(-c2cnc3c(Nc4cccc(OC(F)(F)C(F)F)c4)nccn23)c1
- Potency [1]: inactive
- Potency [2]: inactive
- activation [3]: -0.754% [at 17.1 µM, percent relative to cAMP agonist control]
- Potency [4]: inactive
- activity change, negative = inhibition [5]: 9.1% [at 30.8 µM]

SMILES: O=C(/C=C/c1ccc2c(c1)OCO2)Nc1cc(S(=O)(=O)N2CCOCC2)ccc1N1CCOCC1
- Potency [1]: inactive
- Potency [2]: inactive
- Potency [3]: inactive
- Potency [4]: inactive
- Potency [5]: inactive

SMILES: Cc1nc(SC(C)C(=O)NCC2CCCO2)c2cc(-c3ccccc3)sc2n1 (stereo not given)
- Potency [1]: inactive
- Potency [2]: inactive
- Potency [3]: inactive
- Potency [4]: inactive
- Potency [5]: inactive
